Screening results deposited in PubChem by several laboratories.
PrP UTR inh: inhibition of PrP 5' UTR reporter expression. cell-based PrP 5' UTR mRNA reporter, plate reader. inhibition, % (no concentration beside the values). 340,000 compounds, 0.35% hits. AID 488862, 2010; in the data active means inhibition above about 52%; further: 0 = median of the neutral control wells
BJeLR viability: MLPCN primary cell-based screen for lethality selective to Ras in HRASV12 cells; 300,000 compounds, 0.17% hits; BJeLR (HRASV12) viability, CellTiter-Glo ATP luminescence, 48 h; AID 1554, 2009; inhibition, % (test concentration not listed); in the data active means inhibition above about 50%; inconclusive means no clear call, values can overlap the other calls
PrPC TRFRET: inhibitors of human cell surface prion protein PrPC, primary screen, cell-based, TR-FRET; Major prion protein (Homo sapiens), P04156; TR-FRET read-out; inhibition, % at 13.8 µM; 370,000 compounds, 0.43% hits; AID 720596, 2013; in the data active means inhibition above about 24%; further: 0% = median of the test wells and 100% = reference compound wells
Yp Topo-I inh: Yersinia pestis topoisomerase I inhibitors, primary screen, biochemical, cleavage product accumulation, plate reader, single point | Y. pestis Topo-I cleavage product accumulation | activity, % at 10 µM | 360,000 compounds, 0.064% hits | DNA topoisomerase I (Yersinia pestis CO92) | AID 504884, 2011; in the data active means activity above about 50%, passing the limit was not always enough; inconclusive means no clear call, values can overlap the other calls
PfHsp40 rescue: rescue of yeast from PfHsp40 toxicity, primary screen, S. cerevisiae, ATP luminescence. S. cerevisiae expressing PfHsp40, growth rescue. growth rescue, % at 12.5 µM. 340,000 compounds, 0.68% hits. AID 504582, 2011; in the data active means growth rescue above about 28%, passing the limit was not always enough; inconclusive means no clear call, values can overlap the other calls;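 further: yeast W303a lacking pdr1 and pdr3 grown in galactose medium; growth measured after three days at 30 °C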
SSB-PriA inh: inhibitors of Klebsiella pneumoniae PriA binding to SSB C-terminal tail, primary screen, biochemical, AlphaScreen; PriA–SSB C-terminal tail interaction (Klebsiella pneumoniae); AlphaScreen SSBct-PriA binding, biotinylated peptide; inhibition, % at 33 µM; 430,000 compounds, 0.6% hits; AID 1272365, 2023; in the data active means inhibition mostly above about 37%, no sharp cut-off; inactive means mostly below about 20%;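 further: plate controls were negative control peptide for no effect and reference peptide for full effect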
An asterisk follows results filed as active; u = inconclusive; x = no result given; ! = not active in a repeat. A selection: hits, their analogues and other compounds. The true share with any hit is near 1.7%.

SMILES | PrP UTR inh | BJeLR viability | PrPC TRFRET | Yp Topo-I inh | PfHsp40 rescue | SSB-PriA inh
Nc1nc(-c2ccccn2)nc(N)c1Cc1ccccc1F | -55 | -1 | 7 | -12 | -2 | 95*
Cc1ccc(-c2nc3ccc(Cl)cc3c(=O)n2O)cc1 | -6 | 3 | -2 | 3 | 355* | -5
Cc1ccc(S(=O)(=O)N(CCCO)CC(O)CON=C2c3ccccc3-c3ccccc32)cc1 (stereo not drawn) | -20 | -19 | 6 | 21 | 29* | 4
Cc1ccc2cc(CCNC(=O)C3c4ccccc4Oc4ccccc43)c(=O)[nH]c2c1 | x | x | x | x | x | -24
Cc1ccc(S(=O)(=O)NC(=O)Nc2ccc(N(C)C)cc2)cc1 | -33 | -14 | -30 | 4 | 0 | 83*
CCCCCc1cc(=O)oc2c(C(CCN3CCCC(C)C3)c3ccc(N(C)C)cc3)c(OC)cc(OC)c12 (stereo not drawn) | 5 | 11 | x | 4 | 2 | 90*
NC(=NOC(=O)COc1ccc2ccccc2c1)c1cccnc1 | x | x | x | x | x | -27
COc1ccc(S(=O)(=O)NN(C)C)cc1N(C)S(=O)(=O)c1ccc(Cl)cc1 | -20 | 11 | -3 | 2 | 0 | 2
Cc1ccc(-c2nn(CC(=O)NCc3cc(-c4nn(C)c(=O)c5ccccc45)ccc3C)c(=O)c3ccccc23)cc1 | -5 | 125* | 0 | 26 | -1 | -17
CCOC(=O)N1CCN(C(=O)CSc2cc(C)nc3c(-c4ccccc4OC)c(C)nn23)CC1 | -17 | -4 | 6 | 5 | 0 | -2
O=C(Nc1ccc(Br)cn1)c1ccc(Cl)s1 | -147 | 1 | 14 | -10 | 0 | -12
Cc1ccc2c(c1)c(-c1ccccc1)c(-c1ccccc1)n2CC(O)CNC1CCCC1 (stereo not drawn) | x | x | x | x | x | 61*
COc1cc(OC)cc(-c2sc3ccc(OC)cc3c2C#CC2(N)CCCCC2)c1 | -11 | x | 10 | 0 | 34* | 5
Cc1cc(C)nc(NC(=O)/C=C/c2ccccc2Cl)n1 | -37 | -4 | -10 | -3 | 1 | -10
COc1ccc(OC2C(=O)N(Cc3ccc(F)cc3)C2c2cc(OC)c(OC)c(OC)c2)cc1 (stereo not drawn) | -28 | -2 | -7 | -3 | 1 | -8
C/C=C/c1ccc(OCC(O)CN2CCN(c3cccc(Cl)c3)CC2)c(OC)c1 (stereo not drawn) | x | x | x | x | x | 36*
Cc1ccc(CNC(=O)CSc2ccc(-c3ccccn3)nn2)cc1 | 4 | 9 | -2 | 5 | 219* | -3
C[C@@]12C(=O)OC(=O)[C@]1(C)C1CCC2O1 | 29 | x | 41* | 1 | -1 | -10
O=C(Nc1nncs1)c1ccc(S(=O)(=O)c2ccccc2)cc1 | 5 | 6 | 6 | 2 | 173* | 4
CCN(Cc1ccccc1)S(=O)(=O)c1ccc(C(=O)Nc2nnc(C)o2)cc1 | -5 | 5 | -2 | -4 | 13 | -9
Cc1ccc(S(=O)(=O)c2cnc3cc(C)nn3c2N)cc1 | -2 | -7 | 1 | -2 | 32* | 2
C[C@@]12C(=O)Nc3ccc(Br)cc3C(=O)N1[C@H]1c3ccccc3OC[C@@H]1[C@@H]2c1ccccc1 | -23 | x | x | 9 | 128* | 14
CS(=O)(=O)N1N=C(c2ccc(Cl)c(F)c2)C[C@H]1c1cccs1 | x | x | x | x | x | 0
O=C(Nc1ccc(-c2ccc3nnc(-c4ccccn4)n3n2)cc1)c1ccccc1Cl | x | x | x | x | x | 82*
COc1ccccc1-c1cn2nnc(C(=O)NCc3c(C)noc3C)c2c(=O)[nH]1 | x | x | x | x | x | 25*
SMILES | PrP UTR inh | BJeLR viability | PrPC TRFRET | Yp Topo-I inh | PfHsp40 rescue | SSB-PriA inh
Cn1c(=O)c2c(nc3n(CCN4CCCCC4)c(C(C)(C)C)cn23)n(C)c1=O | x | x | x | x | x | -1
Cc1ccc(C)c(NC(=O)CSc2nnc(CNC(=O)c3ccccc3F)n2-c2cccc(Cl)c2)c1 | x | x | x | x | x | -8
CCC(=O)c1c(O)n(C2CCCCCC2)c(=O)[nH]c1=O | -21 | 4 | 1 | -4 | 81* | -2
COc1ccc2ccccc2c1-c1sc(Nc2ccccc2)n[n+]1-c1ccc(F)cc1 | -8 | 15 | 0 | -2 | 1 | 39*
Cc1nnc(NC(=O)CSc2ccc(-c3cccnc3)nn2)s1 | -23 | 5 | 6 | 5 | 3 | -18
O=[N+]([O-])c1ccccc1NS(=O)(=O)c1ccccc1 | x | x | -6 | 10 | x | x
COc1ccc(C2=CC(=O)N(Nc3ccccc3)C2=O)cc1 | x | x | 7 | 13 | x | 1
Cc1ccnc2nc(C(=O)NC3CCCc4ccccc43)nn12 (stereo not drawn) | 0 | x | 2 | 12 | 147* | 9
O=C(Nc1ccccc1)C(=O)Nc1nc(-c2ccccn2)cs1 | x | x | x | x | x | 35
O=C(NCCCn1ccc2cccnc21)C1CC(=O)N(c2ccc(F)cc2)C1 (stereo not drawn) | x | x | x | x | x | 4
O=C(CSc1ccc(Cl)cc1)N1CCN(c2c(Cl)cccc2[N+](=O)[O-])CC1 | -15 | 9 | -5 | u | 66* | 14
O=[N+]([O-])c1ccc(O)c(-c2cc(C(F)(F)F)nc(-c3ccccc3)n2)c1 | 2 | 68* | 3 | 1 | -1 | -7
CCS(=O)(=O)c1ccc(-c2ccc(NS(=O)(=O)c3cccc(Cl)c3)cc2)nn1 | x | x | x | x | x | -3
Cc1ccccc1NC(=O)CN1C(=O)NC(C)(c2ccc3c(c2)OCO3)C1=O (stereo not drawn) | -14 | -12 | -2 | 2 | 35* | -9
CC(=O)N1CCc2ccc(NC(=O)Cc3ccc(F)cc3)cc2C1 | x | x | x | x | x | -18
S=C(NN=C(c1ccccc1)c1ccccn1)N(Cc1ccccn1)Cc1ccccn1 | 9 | x | 13 | 29 | 135* | 74*
O=C(COC(=O)C1CCN(c2ccc(C(F)(F)F)cn2)CC1)c1ccccc1Cl | -21 | 4 | 9 | 52* | 1 | -21
Cc1nc(N2CCC(C)CC2)c2c(C)c(C(=O)Nc3cccc(C(F)(F)F)c3)sc2n1 | 0 | -2 | -1 | -1 | -1 | -11
CCOC(=O)C(=O)Nc1cc(C)nn1-c1nc(C)cc(=O)[nH]1 | x | x | x | x | x | 16
CCN1/C(=C/c2sc(-c3ccccc3C)c[n+]2C)Sc2ccccc21 | -5 | 17 | 14 | 12 | 312* | x
CCOC(=O)C1(Cc2ccccc2C)CCCN(C(=O)c2ccnn2C)C1 (stereo not drawn) | -52 | 4 | -4 | 7 | -1 | -10
C=CCn1c(SCC(=O)c2ccc(OC)cc2)nnc1-c1cc2cccc(OC)c2o1 | 3 | 4 | 12 | 67* | -1 | -14
O=[N+]([O-])c1ccc(N2CCCC2)cc1N1CCCCCC1 | x | x | x | x | x | 61*
NC(Cc1ccc(Cl)c(Cl)c1)=NOC(=O)c1cccs1 | x | x | x | x | x | -21
CC(C)N1CCc2c(sc(NC(=O)Cc3ccccc3)c2C(N)=O)C1 | -18 | 6 | -3 | 7 | 1 | -1
Cc1cc(C(=O)N2CCOCC2)nn1CC(=O)Nc1nccs1 | x | x | x | x | x | -29
O=[N+]([O-])c1ccc(N2CCCC2)cc1N1CCCC1 | 1 | -16 | -20 | -8 | 0 | 47*
CN1CCN(S(=O)(=O)c2ccc(NC(=S)NC(=O)CCc3ccccc3)cc2)CC1 | x | x | x | x | x | -7
